Test results: the supplement of paper PMC6992640

Key:
[1] = system: HCI01 (cells of a triple-negative basal-like breast cancer xenograft); assay: cell viability of combination (% of vehicle); higher = less cytotoxic; settings: 1 µM; 72 h; partner dose: 10 nM
Protocol: (§1)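 PDX cells were treated for 72 h with each drug at 1 µM plus afatinib (10 nM; 1 µM for WHIM30). Luciferase viability is expressed as percent of vehicle.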

[2] = system: WHIM2 (cells of a triple-negative basal-like breast cancer xenograft); assay: as above; settings: 1 µM; 72 h; partner dose: 10 nM
Protocol: as §1

Row | Structure (SMILES) | cell viability of combination [1] | cell viability of combination [2]
1 | CC(NCCCc1cccc(C(F)(F)F)c1)c1cccc2ccccc12.Cl (stereo unspecified) [Cinacalcet HCl] + CN(C)C/C=C/C(=O)Nc1cc2c(Nc3ccc(F)c(Cl)c3)ncnc2cc1O[C@H]1CCOC1 [Afatinib] | 58.1 | 43.1
2 | CC1(C)CCC(c2ccc(Cl)cc2)=C(CN2CCN(c3ccc(C(=O)NS(=O)(=O)c4ccc(NC(CCN5CCOCC5)CSc5ccccc5)c(S(=O)(=O)C(F)(F)F)c4)cc3)CC2)C1 (stereo unspecified) [ABT-263 (Navitoclax)] + CN(C)C/C=C/C(=O)Nc1cc2c(Nc3ccc(F)c(Cl)c3)ncnc2cc1O[C@H]1CCOC1 [Afatinib] | 33 | 29.5
3 | CC(O)C(=O)O.CCOc1ccc2nc3cc(N)ccc3c(N)c2c1.O [Ethacridine lactate monohydrate] + CN(C)C/C=C/C(=O)Nc1cc2c(Nc3ccc(F)c(Cl)c3)ncnc2cc1O[C@H]1CCOC1 [Afatinib] | 52.5 | 31.1
4 | CN1CCN(CCOc2cc(OC3CCOCC3)c3c(Nc4c(Cl)ccc5c4OCO5)ncnc3c2)CC1 [Saracatinib (AZD0530)] + CN(C)C/C=C/C(=O)Nc1cc2c(Nc3ccc(F)c(Cl)c3)ncnc2cc1O[C@H]1CCOC1 [Afatinib] | 41.1 | 24.5
5 | CO[C@H]1C[C@@H]2CC[C@@H](C)[C@@](O)(O2)C(=O)C(=O)N2CCCC[C@H]2C(=O)O[C@H]([C@H](C)C[C@@H]2CC[C@@H](O)[C@H](OC)C2)CC(=O)[C@H](C)/C=C(\C)[C@@H](O)[C@@H](OC)C(=O)[C@H](C)C[C@H](C)/C=C/C=C/C=C/1C [Rapamycin (Sirolimus)] + CN(C)C/C=C/C(=O)Nc1cc2c(Nc3ccc(F)c(Cl)c3)ncnc2cc1O[C@H]1CCOC1 [Afatinib] | 51 | 39.3
6 | CC1=CC(=O)c2ccccc2C1=O [Menadione] + CN(C)C/C=C/C(=O)Nc1cc2c(Nc3ccc(F)c(Cl)c3)ncnc2cc1O[C@H]1CCOC1 [Afatinib] | 55.8 | 50.2
7 | COc1ccccc1OCCNCC(O)COc1cccc2[nH]c3ccccc3c12 (stereo unspecified) [Carvedilol] + CN(C)C/C=C/C(=O)Nc1cc2c(Nc3ccc(F)c(Cl)c3)ncnc2cc1O[C@H]1CCOC1 [Afatinib] | 48.7 | 41.1
8 | COc1cc2ncnc(Nc3ccc(F)c(Cl)c3)c2cc1NC(=O)C=CCN1CCCCC1 + CN(C)C/C=C/C(=O)Nc1cc2c(Nc3ccc(F)c(Cl)c3)ncnc2cc1O[C@H]1CCOC1 [Afatinib] | 45.1 | 29.8
9 | COc1cc2c(Oc3ccc(NC(=O)C4(C(=O)Nc5ccc(F)cc5)CC4)cc3F)ccnc2cc1OCCCN1CCOCC1 + CN(C)C/C=C/C(=O)Nc1cc2c(Nc3ccc(F)c(Cl)c3)ncnc2cc1O[C@H]1CCOC1 [Afatinib] | 33.9 | 37.7
10 | Cl.Cl.Fc1ccc(C(c2ccc(F)cc2)N2CCN(CC=Cc3ccccc3)CC2)cc1 [Flunarizine 2HCl] + CN(C)C/C=C/C(=O)Nc1cc2c(Nc3ccc(F)c(Cl)c3)ncnc2cc1O[C@H]1CCOC1 [Afatinib] | 63.3 | 50.6
11 | CN(C)c1ccc(C(=C2C=CC(=[N+](C)C)C=C2)c2ccc(N(C)C)cc2)cc1.[Cl-] [Crystal Violet] + CN(C)C/C=C/C(=O)Nc1cc2c(Nc3ccc(F)c(Cl)c3)ncnc2cc1O[C@H]1CCOC1 [Afatinib] | 45 | 28.4
12 | CC1=C(C(=O)OC(C)C)C(c2cccc([N+](=O)[O-])c2)C(C(=O)OC2CN(C(c3ccccc3)c3ccccc3)C2)=C(N)N1 (stereo unspecified) [Azelnidipine] + CN(C)C/C=C/C(=O)Nc1cc2c(Nc3ccc(F)c(Cl)c3)ncnc2cc1O[C@H]1CCOC1 [Afatinib] | 56.7 | 43
13 | COc1cc2c(Oc3ccc4[nH]c(C)cc4c3F)ncnc2cc1OCCCN1CCCC1 [Cediranib (AZD217)] + CN(C)C/C=C/C(=O)Nc1cc2c(Nc3ccc(F)c(Cl)c3)ncnc2cc1O[C@H]1CCOC1 [Afatinib] | 47.5 | 31.6
14 | CNC(=O)c1cc(Oc2ccc(NC(=O)Nc3ccc(Cl)c(C(F)(F)F)c3)cc2)ccn1 [Sorafenib] + CN(C)C/C=C/C(=O)Nc1cc2c(Nc3ccc(F)c(Cl)c3)ncnc2cc1O[C@H]1CCOC1 [Afatinib] | 49.6 | 48.5
15 | COc1cc(C(=O)NS(=O)(=O)c2ccccc2C)ccc1Cc1cn(C)c2ccc(NC(=O)OC3CCCC3)cc12 [Zafirlukast] + CN(C)C/C=C/C(=O)Nc1cc2c(Nc3ccc(F)c(Cl)c3)ncnc2cc1O[C@H]1CCOC1 [Afatinib] | 61.4 | 52.2
16 | CCCCCOc1ccc(-c2ccc(-c3ccc(C(=O)N[C@H]4C[C@@H](O)[C@@H](O)NC(=O)[C@@H]5[C@@H](O)[C@@H](C)CN5C(=O)[C@H]([C@@H](C)O)NC(=O)[C@H]([C@H](O)[C@@H](O)c5ccc(O)cc5)NC(=O)[C@@H]5C[C@@H](O)CN5C(=O)[C@H]([C@@H](C)O)NC4=O)cc3)cc2)cc1 [Anidulafungin] + CN(C)C/C=C/C(=O)Nc1cc2c(Nc3ccc(F)c(Cl)c3)ncnc2cc1O[C@H]1CCOC1 [Afatinib] | 55.5 | 43
17 | C=C(c1ccc(C(=O)O)cc1)c1cc2c(cc1C)C(C)(C)CCC2(C)C [Bexarotene] + CN(C)C/C=C/C(=O)Nc1cc2c(Nc3ccc(F)c(Cl)c3)ncnc2cc1O[C@H]1CCOC1 [Afatinib] | 51.8 | 35.7
18 | Clc1ccc(COC(Cn2ccnc2)c2ccc(Cl)cc2Cl)cc1.O=[N+]([O-])O (stereo unspecified) [Econazole nitrate] + CN(C)C/C=C/C(=O)Nc1cc2c(Nc3ccc(F)c(Cl)c3)ncnc2cc1O[C@H]1CCOC1 [Afatinib] | 55.8 | 55.8
19 | COc1ncc(-c2ccc3nccc(-c4ccnnc4)c3c2)cc1NS(=O)(=O)c1ccc(F)cc1F + CN(C)C/C=C/C(=O)Nc1cc2c(Nc3ccc(F)c(Cl)c3)ncnc2cc1O[C@H]1CCOC1 [Afatinib] | 28.7 | 15.7
20 | Br.Cc1ccc(Sc2ccccc2N2CCNCC2)c(C)c1 + CN(C)C/C=C/C(=O)Nc1cc2c(Nc3ccc(F)c(Cl)c3)ncnc2cc1O[C@H]1CCOC1 [Afatinib] | 49.7 | 46.7
21 | Clc1ccc(COC(Cn2ccnc2)c2ccc(Cl)cc2Cl)c(Cl)c1.O=[N+]([O-])O (stereo unspecified) [Miconazole Nitrate] + CN(C)C/C=C/C(=O)Nc1cc2c(Nc3ccc(F)c(Cl)c3)ncnc2cc1O[C@H]1CCOC1 [Afatinib] | 63.9 | 52.2
22 | CCCCCCCCc1ccc(CCC(N)(CO)CO)cc1.Cl [Fingolimod (FTY720)] + CN(C)C/C=C/C(=O)Nc1cc2c(Nc3ccc(F)c(Cl)c3)ncnc2cc1O[C@H]1CCOC1 [Afatinib] | 53.7 | 44.5
23 | Cc1cn(-c2cc(NC(=O)c3ccc(C)c(Nc4nccc(-c5cccnc5)n4)c3)cc(C(F)(F)F)c2)cn1 [Nilotinib(AMN-107)] + CN(C)C/C=C/C(=O)Nc1cc2c(Nc3ccc(F)c(Cl)c3)ncnc2cc1O[C@H]1CCOC1 [Afatinib] | 45.9 | 63.2
